According to ChEMBL document CHEMBL1157539, “Thousands of chemical starting points for antimalarial lead identification” (Nature, 2010):

Experiments:
Assay type in all cases: functional
Plasmodium falciparum [1] = assay: GSK_TCMDC: Inhibition of Plasmodium falciparum 3D7 in whole red blood cells, using parasite LDH activity as an index of growth. Test compounds present at 2uM
Plasmodium falciparum [2] = assay: GSK_TCMDC: Inhibition of Plasmodium falciparum Dd2 in whole red blood cells, using parasite LDH activity as an index of growth. Test compounds present at 2uM
HepG2 = assay: GSK_TCMDC: Percent inhibition of human HepG2 cell line. Test compounds present at 10uM.

Row | SMILES | Inhibition (Plasmodium falciparum [1]) [%] | Inhibition (Plasmodium falciparum [2]) [%] | Inhibition (HepG2) [%]
1 | Cc1nc(-c2ccccc2)nc(N2CCN(C(=O)c3ccco3)CC2)c1Cc1ccccc1F | 95 | 86 | 7
2 | CC(C)n1ncc2c3c(N)nc(N)nc3ccc21 | 98 | 6 | 64
3 | Cc1cccc(C(=O)Nc2ccnc(N3CCC(N(C)Cc4cccc(C#N)c4)CC3)c2)c1.O=C(O)C(F)(F)F | 100 | 52 | 5
4 | O=C(/C=C/c1ccc(Cl)c(Cl)c1)NCCCCCN1CCCN(C(=S)Nc2ccc(Cl)cc2)CC1 | 86 | 10 | 7
5 | COc1ccc(CCN(C)CCOc2ccc(NC(=O)c3cccc4cc5ccccc5nc34)cc2)cc1OC | 100 | 99 | 37
6 | COc1cc(NCC(O)CNc2cc(Cl)nc3ccccc23)nc2ccccc12 (stereo not given) | 99 | 99 | 17
7 | CCCCCCOc1ccc(C(=O)NCCCC2CCN(CCCCCNC(=O)C=Cc3ccc(Cl)c(Cl)c3)CC2)cc1 | 94 | 25 | 22
8 | COc1ccc2nccc([C@@H](O)CN3CCC(NCCOc4cc(C(F)(F)F)ccc4F)CC3)c2c1.O=C(O)C(=O)O | 100 | 83 | 13
9 | CC(C)C[C@H](NC(=O)c1cc2ccccc2s1)C(=O)N[C@H]1CCN(Cc2ccc(I)c(OC3CCN(C)C3)c2)C1.O=C(O)C(F)(F)F (stereo not given in full) | 100 | 95 | 99
10 | Cc1cc(F)ccc1-c1nc(N(C)CCN(C)C(=O)N(C)c2ccccc2)nc2c1ccc(=O)n2-c1c(F)cccc1F.O=C(O)C(F)(F)F | 87 | 77 | 0
11 | CN1CCN(c2cc(NC(=O)c3ccc(-c4ccc(Cl)cc4)cc3)ccc2Cl)CC1 | 99 | 33 | 30
12 | Cc1cc(N(CCO)CCCN2CCCCC2)nc(Nc2ccc(Cl)cc2)n1.Cl | 100 | 18 | 12
13 | Cl.c1ccc2c(Nc3ccc(Oc4ccc(Nc5c6ccccc6nc6ccccc56)cc4)cc3)c3ccccc3nc2c1 | 100 | 99 | 21
14 | COc1ccc(NC(=O)Nc2ccc(-c3ccccc3)cc2)cc1Cn1nc(Cl)c(N2CCCNCC2)cc1=O.O=C(O)C(F)(F)F | 100 | 84 | 18
15 | CCCCCCN1CCN(Cc2cccc(NC(=O)c3cc4ccccc4o3)c2)CC1.O=C(O)C(F)(F)F | 93 | 83 | 20
16 | O=C(Nc1ccc(C(F)(F)F)cc1)NC1CCN(c2ccnc3ccccc23)CC1.O=C(O)C(F)(F)F | 100 | 62 | 46
17 | COc1cc(C(=O)NC2CC(C)(C)NC(C)(C)C2)ccc1-c1cc2cc(Cl)c(Cl)cc2[nH]1.O=C(O)C(F)(F)F | 99 | 31 | 41
18 | CC(C)(C)Cn1cc(-c2ccc(C(=O)NCCc3ccc(S(C)(=O)=O)cc3)cc2)c(N)n1.CC(C)(C)Cn1ncc(-c2ccc(C(=O)NCCc3ccc(S(C)(=O)=O)cc3)cc2)c1N.O=C(O)C(F)(F)F | 86 | 10 | 7
19 | CCCCNc1cc(C)nc(NCc2ccccc2)n1 | 97 | 37 | 23
20 | Cl.O=C(c1ccc(Cl)cc1)C1CCN(CCCOc2ccc3c(c2)CCNCC3)CC1 | 93 | 23 | 78
21 | Cc1[nH]c2c(C)cccc2c1C1CCN(CCC2CCN(C(=O)/C=C/c3ccc(Cl)c(Cl)c3)CC2)CC1 | 100 | 79 | 67
22 | COc1nc2c(N3CCN(CCNCc4ccc5c(n4)NC(=O)CS5)CC3)ccnc2cc1F | 100 | 96 | 18
23 | COc1ccc(-c2cc3ncnc(N4CCN(CCN5CCCC5)CC4)c3s2)cc1 | 98 | 90 | 22
24 | CCOC(=O)N1NC(=O)N(c2ccccc2)C1(c1ccccc1)c1ccccc1 | 96 | 82 | 5
25 | COc1cc(C(=O)NCc2nn(CCN3CCC(N4CCCC4)CC3)cc2-c2ccc(Cl)c(Cl)c2)cc(OC)c1OC | 97 | 0 | 16
26 | CCCC(C)Nc1nc(C)cc(N[C@@H](Cc2ccccc2)C(=O)NCc2ccc(C)cc2)n1.O=C(O)C(F)(F)F (stereo not given in full) | 100 | 93 | 22
27 | CCOc1cc(NCCSCc2nc[nH]c2C)nc2ccccc12 | 92 | 10 | 4
28 | CCOC(=O)c1c(C)noc1Nc1ccc(OC)cc1 | 99 | 0 | 0
29 | COc1cc(CNC[C@@H](O)[C@H](Cc2ccccc2)NC(=O)c2cc(C3CCCC3)cc(N3CCCC3=O)c2)cc(OC)c1.Cl | 97 | 76 | 16
30 | COc1ccc(C(=O)N2CCC3(CC2)C(=O)N(CC(=O)NCC2CCCCC2)CN3c2ccccc2)cc1 | 100 | 99 | 18
